The results in this text go back to PubChem BioAssay (NCATS).

Structures are written as SMILES. Inconclusive results are not listed. Activity calls are given as the source filed them. The call rests on the fitted dose curve; in most records, active means well fitted inhibition curve with a large enough effect; inconclusive means small, poorly fitted or top-dose-only effect; inactive means no such curve, though single readings can be large or run the other way.

Sequence of Protein phosphatase 1D (Homo sapiens) (O15297 whole entry, looked up): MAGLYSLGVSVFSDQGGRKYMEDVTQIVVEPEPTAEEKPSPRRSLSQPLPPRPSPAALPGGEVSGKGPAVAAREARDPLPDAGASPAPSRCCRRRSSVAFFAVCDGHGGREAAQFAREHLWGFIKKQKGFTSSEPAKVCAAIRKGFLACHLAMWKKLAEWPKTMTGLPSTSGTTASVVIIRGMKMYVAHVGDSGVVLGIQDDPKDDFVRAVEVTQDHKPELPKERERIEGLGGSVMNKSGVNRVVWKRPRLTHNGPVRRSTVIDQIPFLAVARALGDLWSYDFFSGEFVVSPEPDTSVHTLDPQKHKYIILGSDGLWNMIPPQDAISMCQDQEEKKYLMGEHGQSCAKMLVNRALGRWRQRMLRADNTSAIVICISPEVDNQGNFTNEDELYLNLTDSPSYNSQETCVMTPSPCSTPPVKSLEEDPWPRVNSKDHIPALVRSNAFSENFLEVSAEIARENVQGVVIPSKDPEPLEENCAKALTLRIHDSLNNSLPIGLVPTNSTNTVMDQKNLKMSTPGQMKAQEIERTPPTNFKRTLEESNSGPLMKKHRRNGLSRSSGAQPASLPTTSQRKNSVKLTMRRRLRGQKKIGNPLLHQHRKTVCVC

The target in the test is Protein phosphatase 1D (Homo sapiens) (UniProt O15297). Kind of test: RapidFire Mass Spectrometry qHTS Assay for Modulators of WT P53-Induced Phosphatase 1 (WIP1) (AID 1347424).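 Further: amount of dephosphorylated VEPPL-S-QETFS peptide product formed by WIP1.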 The settings on record: WIP1 dephosphorylation of phosphopeptide, RapidFire MS; series mostly up to 63 µM. The method, boiled down:
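WIP1 (10 nM final) was preincubated 1 h at room temperature with compounds in Tris-HCl pH 7.5, 30 mM MgCl2, TCEP, EGTA, BSA; 2 uM VEPPL-pS-QETFS phosphopeptide was added for 5 min, quenched with formic acid, and dephosphorylated product quantified by RapidFire MS.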
As to `CNCCC(Oc1ccc(C(F)(F)F)cc1)c1ccccc1` (stereo unspecified), the result was inactive.

Turning to `Nc1cc(=O)[nH]c(N)n1`, the call was inactive.

`CN1CCN(C2Cc3ccccc3Sc3ccc(Cl)cc32)CC1` (stereo unspecified): the molecule was classed as inactive.

As to `CC(=O)CCC(=O)O`, the result was inactive.

With `Cc1ncc(COP(=O)(O)O)c(C=O)c1O`, the result was inactive.

Consider `CCN(CC)C(C)CN1c2ccccc2Sc2ccccc21` (stereo unspecified), for which the outcome was inactive.

With `CN(C)CCOC(C)(c1ccccc1)c1ccccn1` (stereo unspecified), the outcome was inactive.

Take `CSc1ccc2c(c1)C(N1CCN(C)CC1)Cc1ccccc1S2` (stereo unspecified): the outcome was inactive.

For the molecule `CN(C)CC[C@@H](c1ccc(Cl)cc1)c1ccccn1`, the outcome was inactive.

As to `CC(C)C(=O)c1c(C(C)C)nn2ccccc12`, the result was inactive.

Regarding `CN(C)CCC=C1c2ccccc2CCc2ccccc21`, the molecule was classed as inactive.

As to `CN(C)CCCN1c2ccccc2Sc2ccc(Cl)cc21`, the molecule was called inactive.

`C[C@H]1O[C@@H](n2cc(F)c(=O)[nH]c2=O)[C@H](O)[C@@H]1O`: the result was inactive.

As for `CN(C)CCCN1c2ccccc2CCc2ccccc21`, the call was inactive.

`CN(N=O)C(=O)N[C@@H]1[C@@H](O)[C@H](O)[C@@H](CO)O[C@@H]1O`: the call was inactive.

As to `CC1=C(CC(=O)O)c2cc(F)ccc2/C1=C\c1ccc(S(C)=O)cc1` (stereo unspecified), the call was inactive.

In the case of `CC(=O)c1ccc2c(c1)N(CCCN(C)C)c1ccccc1S2`, the molecule was classed as inactive.

For `CCCn1cnc2c1c(=O)n(CCCCC(C)=O)c(=O)n2C`, the molecule was classed as inactive.

As for `C[C@]12CC[C@@H]3c4ccc(O)cc4CC[C@H]3[C@@H]1CCC2=O`, the result was inactive.

In the case of `CCCCN(CCCC)CC(O)c1cc(Cl)cc2c1-c1ccc(Cl)cc1/C2=C/c1ccc(Cl)cc1` (stereo unspecified), the result was inactive.

`C[C@]12C[C@H](O)[C@H]3[C@@H](CCC4=CC(=O)CC[C@@]43C)[C@@H]1CC[C@@H]2C(=O)CO`: the call was inactive.

On to `NC(=O)c1ncn([C@@H]2O[C@H](CO)[C@@H](O)[C@H]2O)c1N`, for which the result was inactive.

Regarding `COC(=O)C1=C(C)NC(C)=C(C(=O)OC)C1c1ccccc1[N+](=O)[O-]`, the molecule was classed as inactive.

For the molecule `C#CCN(C)Cc1ccccc1`, the call was inactive.

With `CCN(CC)CCOC(=O)C1(C2CCCCC2)CCCCC1`, the outcome was inactive.

Take `CSc1ccc2c(c1)N(CCC1CCCCN1C)c1ccccc1S2` (stereo unspecified): the outcome was inactive.

For the molecule `CCCCCCCCCCCCCCCC(=O)NCCO`, the molecule was classed as inactive.

On to `NC1CCN(c2cccc(Cl)n2)CC1`, for which the outcome was inactive.

With `CNCC(O)c1ccc(O)c(O)c1` (stereo unspecified), the outcome was inactive.

As for `C[C@H](NC(CCc1ccccc1)C(=O)O)C(=O)N1CCC[C@H]1C(=O)O` (stereo partly specified), the molecule was called inactive.

Consider `CC(CN(C)C)CN1c2ccccc2CCc2ccccc21` (stereo unspecified), for which the molecule was called inactive.
